# Measured values as given in ChEMBL document CHEMBL1857833, “Screening and optimization of specific chemical series against human African Trypanosomiasis (HAT)”.
# The whole screen tested about 4,400 compounds, of which about 390 (8.9%) showed an effect of 50% or more. Shown is part of a subset that was picked to be rich in strong results.
# Tested on: Trypanosoma brucei
# Test: DNDI: Inhibition of Human African Trypanosomiasis, SBRI 427, in vitro at 2 ug.mL-1
# Type: functional
row,SMILES,% inhibition [%]
1,O/N=C(/c1ccc(Oc2cc(Cl)ccc2Cl)nc1)N1CCSCC1,-11
2,c1ccc2c(-c3nc(CNCCCN4CCCC4)co3)cccc2c1,93
3,Cc1ccc(Oc2nc(C)ccc2/C(=N/O)NCc2c(F)cccc2F)c(C)c1,-3
4,Cc1cc(C)cc(CN/C(=N\O)c2ccc(C)nc2Oc2cc(C)cc(C)c2)c1,41
5,CCOC(=O)C1CCCCN1Cc1coc(-c2ccccc2OCC)n1 (configuration not stated),3
6,CC1CCC(C)N1/C(=N\O)c1cccnc1Oc1ccc(-n2cncn2)cc1 (configuration not stated),9
7,Clc1ccccc1-c1nc(CNC(Cc2ccccc2)c2ccccc2)co1 (configuration not stated),-20
8,Clc1ccc(-c2nc(CNC3CCN(Cc4ccccc4)CC3)co2)c(Cl)c1,74
9,Cc1ccc(Oc2nc(C)ccc2/C(=N/O)N2CCN(c3ccccc3)CC2)c(C)c1,15
10,CN(Cc1cccnc1)/C(=N\O)c1ccnc(Oc2cccc(F)c2)c1,2
11,Cc1cccc(-c2nc(CN3CCN(c4ccc(F)cc4)CC3)co2)c1,18
12,Cc1ccc(/C(=N/O)N2CCC(N(C)C)C2)c(OCc2cccc(F)c2)n1 (configuration not stated),-7
13,COCCN(/C(=N\O)c1ccc(C)nc1Oc1cccc(C)c1)C(C)C,23
14,Cc1ccccc1-c1nc(CN2CC(C)CC(C)C2)co1 (configuration not stated),6
15,COCC(C)N/C(=N\O)c1ccnc(Oc2cccc(F)c2)c1 (configuration not stated),8
16,CCOC(=O)C1CCCN(Cc2coc(-c3ccc(Br)cc3)n2)C1 (configuration not stated),0
17,O/N=C(\NC1CCCCC1)c1ccnc(Oc2cccc3c2CCCC3)c1,99
18,CC1CCCCN1Cc1coc(-c2ccco2)n1 (configuration not stated),1
19,CSc1ccccc1Oc1ncccc1/C(=N/O)N1CCOCC1,8
20,c1ccc(-c2nc(CNCC3CC3)co2)cc1,28
21,CC(C)(C)CN/C(=N\O)c1cccnc1Oc1c(F)cccc1F,100
22,COc1ccccc1CN/C(=N\O)c1ccc(C)nc1OC1CCC1,6
23,Cc1cccc(Oc2ccc(/C(=N/O)NC3CCC(C)CC3)cn2)c1 (configuration not stated),59
24,COc1ccc(-c2nc(CN3CCCCCC3)co2)cc1,18

row,SMILES,% inhibition [%]
1,COc1ccc(-c2nc(CNCc3c(OC)cccc3OC)co2)cc1,17
2,CCOc1ccccc1-c1nc(Cn2nc(N)cc2C)co1,5
3,Cc1ccc(Oc2ccc(/C(=N/O)NC3CC3)cn2)c(C)c1,26
4,CSc1ccc(Oc2nc(C)ccc2/C(=N/O)NCCN(C)C)cc1C,-3
5,O/N=C(/c1cccnc1Oc1ccccc1OCc1ccccc1)N1CCOCC1,-16
6,O/N=C(\NCc1ccncc1)c1cccnc1Oc1ccc(F)cc1,2
7,O/N=C(\NCC1CCCCC1)c1ccc(Oc2cc(Cl)ccc2Cl)nc1,76
8,COc1ccc(Oc2cc(/C(N)=N/O)ccn2)cc1,19
9,C=CCc1ccc(Oc2nc(C)ccc2/C(=N/O)NCc2ccco2)c(OC)c1,63
10,Cc1ccc(/C(=N/O)N2c3ccccc3CCC2C)c(Oc2ccc3oc4ccccc4c3c2)n1 (configuration not stated),-9
11,CN1CCCC1CCNCc1coc(-c2ccc(Br)cc2)n1 (configuration not stated),97
12,COc1cccc(-c2nc(CNc3ccc(C(C)=O)cc3)co2)c1,18
13,COc1cc(C)ccc1Oc1nc(C)ccc1/C(=N/O)NC1CCCC1,-8
14,CCOc1ccccc1CN/C(=N\O)c1cccnc1Oc1ccc(C)c2c1CCC2,100
15,CCOc1ccc(-c2nc(CN3CCC(N4CCCCC4)CC3)co2)cc1,9
16,CCOc1ccccc1CN/C(=N\O)c1cccnc1Oc1ccc2oc3ccccc3c2c1,14
17,Cc1ccc(N2CCN(Cc3coc(-c4cccc(F)c4)n3)CC2)cc1C,-4
18,Cc1ccccc1-c1nc(CN(C)Cc2ccco2)co1,2
19,Cc1ccccc1-c1nc(CNCCC2=CCCCC2)co1,10
20,Brc1ccccc1-c1nc(CNCCC2=CCCCC2)co1,-2
21,COc1cc(C)ccc1Oc1nc(C)ccc1/C(=N/O)NCc1ccccc1,99
22,CCOc1ccccc1-c1nc(CN(C)Cc2ccccc2)co1,4
23,Cc1ccc(/C(=N/O)N2CCSC2)c(Oc2ccc3oc4ccccc4c3c2)n1,14
24,CCCC(C)NCc1coc(-c2ccc(F)cc2)n1 (configuration not stated),-16

row,SMILES,% inhibition [%]
1,O/N=C(\NCc1ccccc1F)c1cccnc1OCc1cccc(F)c1,29
2,Cc1ccc(Oc2cc(/C(=N/O)NCc3ccccc3C)ccn2)c(C)c1,42
3,COc1ccc(Oc2cc(/C(=N/O)NC3CCC3)ccn2)cc1,100
4,COc1cc(C)ccc1Oc1nc(C)ccc1/C(=N/O)NCC(C)(C)C,99
5,COc1ccc(Oc2nc(C)ccc2/C(=N/O)NCC2CC2)cc1,24
6,O/N=C(\NCC1CCCO1)c1ccc(Oc2cc(Cl)ccc2Cl)nc1 (configuration not stated),34
7,CCCN(Cc1coc(-c2cccc(F)c2)n1)CC1CC1,17
8,COc1cc2c(cc1OC)C(C(C)C)N(Cc1coc(-c3ccc(C)cc3)n1)CC2 (configuration not stated),27
9,Clc1ccc(-c2nc(CNC3CCc4ccccc43)co2)c(Cl)c1 (configuration not stated),-4
10,COc1ccc(Oc2nc(C)ccc2/C(=N/O)NCc2cc(F)cc(F)c2)cc1,-8
11,CCCCN(CCCC)CCCNCc1coc(-c2ccco2)n1,20
12,CCOc1cccc(-c2nc(CNC(CC)c3ccccc3)co2)c1 (configuration not stated),27
13,Clc1ccccc1-c1nc(CNCc2ccco2)co1,-7
14,CCC(CC)N/C(=N\O)c1ccc(C)nc1Oc1cc(C)cc(C(C)C)c1,15
15,CCCN/C(=N\O)c1ccc(C)nc1Oc1ccc(C)cc1OC,22
16,Oc1ccc(-c2nc(CNC3CCN(Cc4ccccc4)C3)co2)cc1 (configuration not stated),33
17,COc1ccc(CN/C(=N\O)c2cccnc2Oc2ccccc2OC(C)C)cc1,-18
18,O/N=C(\NCc1c(F)cccc1F)c1cccnc1Oc1c(F)cccc1F,95
19,Cc1ccc(Oc2ccc(/C(=N/O)NCC3CC3)cn2)c(C)c1,98
20,O/N=C(\NCc1c(F)cccc1F)c1cccnc1Oc1ccc(F)cc1,94
21,Cn1nc(C(C)(C)C)cc1NCc1coc(-c2cccc3ccccc23)n1,25
22,Cc1ccc(/C(=N/O)N(C)Cc2cccnc2)c(Oc2cccnc2)n1,10
23,CC(CCc1ccccc1)NCc1coc(-c2ccccc2Cl)n1 (configuration not stated),8
24,CSc1ccc(Oc2nc(C)ccc2/C(=N/O)NCc2ccc(C)o2)cc1C,12

row,SMILES,% inhibition [%]
1,Cc1ccc2cccc(Oc3cc(/C(=N/O)NC4CC(C)CC(C)(C)C4)ccn3)c2n1 (configuration not stated),10
2,CC(C)c1cccc(Oc2cc(/C(=N/O)N3CCC=N3)ccn2)c1,53
3,Cc1cn(Cc2coc(-c3ccccc3Br)n2)c(C)n1,25
4,FC(F)(F)c1cccc(N2CCN(Cc3coc(-c4cccc5ccccc45)n3)CC2)c1,6
5,Brc1ccccc1-c1nc(CNC2CCCCCC2)co1,-20
6,COc1ccccc1CN/C(=N\O)c1ccc(C)nc1Oc1ccc(Cl)cc1,3
7,C=CCc1ccc(Oc2cc(/C(=N/O)NCc3ccncc3)ccn2)c(OC)c1,23
8,Cc1ccc(/C(=N/O)NC(C)C)c(Oc2ccc(F)c(F)c2)n1,4
9,Cc1ccc(/C(=N/O)NC2CCC2)c(Oc2ccc3ccccc3c2)n1,7
10,Cc1ccc(Oc2cc(/C(=N/O)NCC(C)(C)C)ccn2)c(C)c1,96
11,Clc1ccc(-c2nc(CNC3CCN(Cc4ccccc4)C3)co2)c(Cl)c1 (configuration not stated),18
12,N/C(=N\O)c1cccnc1Oc1cccc(C(F)(F)F)c1,46
13,O/N=C(/c1ccnc(Oc2cccc3ccccc23)c1)N1CCSC1,22
14,Clc1ccccc1-c1nc(CN2CCN(c3ncccn3)CC2)co1,-3
15,COc1ccc(Oc2nc(C)ccc2/C(=N/O)NCC2CCCCC2)cc1,24
16,C[C@H]1C(NCc2coc(-c3cccs3)n2)C[C@@H]2C[C@H]1C2(C)C (some centres not stated),87
17,Clc1ccc(-c2nc(CN3CCN(Cc4ccccc4)CC3)co2)c(Cl)c1,12
18,COc1cc(-c2nc(CN(C)CCc3ccccn3)co2)cc(OC)c1OC,-7
19,COc1ccc(Oc2ncccc2/C(=N/O)NCC(C)(C)C)cc1,98
20,Cc1ncn(Cc2coc(-c3ccc(Br)cc3)n2)c1C=O,10
21,CCN(Cc1coc(-c2ccccc2Cl)n1)c1cccc2ccccc12,-6
22,CC(C)c1ccccc1Oc1ncccc1/C(N)=N/O,7
23,CCOC(=O)N1CCN(Cc2coc(-c3ccccc3Cl)n2)CC1,8
24,Cc1ccc(C(C)C)c(Oc2cc(/C(=N/O)N3C(C)CCC3C)ccn2)c1 (configuration not stated),8

row,SMILES,% inhibition [%]
1,O/N=C(\NC1CCCCC1)c1ccnc(Oc2ccc(Cl)cc2)c1,99
2,CCN(/C(=N\O)c1ccnc(Oc2ccc(F)c(F)c2)c1)C(C)C,43
3,COc1cc(CN(C)Cc2coc(-c3cccc4ccccc34)n2)cc(OC)c1OC,-3
4,Cc1ccccc1-c1nc(CN(C)Cc2ccccc2)co1,-2
5,CCCC(CCC)NCc1coc(-c2ccccc2OCC)n1,98
6,CC1CCCCN1CCCNCc1coc(-c2cccc3ccccc23)n1 (configuration not stated),86
7,CSc1ccc(Oc2nc(C)ccc2/C(=N/O)NC2CCC2)cc1,3
8,N#CCCN(Cc1coc(-c2ccc(F)cc2)n1)c1ccccc1,-10
9,Cc1ccc(Oc2nc(C)ccc2/C(=N/O)NCc2cc(F)cc(F)c2)c(C)c1,6
10,Cc1ccc(C(C)C)c(Oc2cc(/C(=N/O)NCC3CCCCC3)ccn2)c1,27
11,Cc1ccc(/C(=N/O)N2CCCCC2)c(Oc2cccc(F)c2)n1,16
12,CC1(C)[C@H]2CC[C@@H](CNCc3coc(-c4ccccc4Cl)n3)[C@@H]1C2,35
13,c1ccc(CNCc2coc(-c3cccc4ccccc34)n2)cc1,8
14,CCOC(=O)C1CCCCN1Cc1coc(-c2cccc(OCC)c2)n1 (configuration not stated),2
15,CCN(/C(=N\O)c1cccnc1Oc1ccc2c(c1)CCCC2)C(C)C,3
16,Cc1ccc(/C(=N/O)NC2CCC(C)CC2)c(OCc2ccccn2)n1 (configuration not stated),100
17,COc1ccc(Oc2nc(C)ccc2/C(=N/O)N2CCCc3ccccc32)cc1,11
18,CCOc1ccccc1-c1nc(CNCCC2=CCCCC2)co1,53
19,Cc1ccc2cccc(Oc3ccc(/C(=N/O)NC4CCCCC4)cn3)c2n1,99
20,Clc1ccccc1-c1nc(CN2CCCc3ccccc32)co1,1
21,CSc1ccc(Oc2cc(/C(=N/O)NC3CCC(C)CC3)ccn2)cc1 (configuration not stated),9
